Several values for one entry are separate records, joined by “and”; a condition that tells them apart may be missing. Equal values may be shown once.
Columns and labels:
Test in all cases: growth AUC relative to DMSO control (median of replicates) (fraction); higher = more growth (less inhibition), active = hit call of the paper
Conditions in all cases: 20 µM; 24 h;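 active = AUC reduced over 20% with Padj below 0.05 in at least 2 of 3 replicates; inactive = otherwise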
[1] = test system: Escherichia coli ED1a
Method in brief: (§1)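 Gut bacterial monocultures were grown anaerobically at 37 °C in mGAM, starting at OD600 0.05, with 20 µM compound (1% DMSO) in round-bottom 96-well plates under pierced gas-permeable seals. OD600 was read hourly for 24 h. Area under the growth curve (minimum OD set to 0) was normalised to the plate median of DMSO controls, or to row and column medians on the industrial chemical plate. The value is the median of three biological replicates grown on separate days.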

[2] = test system: Escherichia coli IAI1
Method in brief: as §1

[3] = test system: Eubacterium rectale
Method in brief: as §1

[4] = test system: Roseburia intestinalis
Method in brief: as §1

[5] = test system: Coprococcus comes
Method in brief: as §1

[6] = test system: Fusobacterium nucleatum subsp. animalis
Method in brief: as §1

[7] = test system: Lactobacillus gasseri
Method in brief: as §1

[8] = test system: Lactobacillus paracasei
Method in brief: as §1

[9] = test system: Odoribacter splanchnicus
Method in brief: as §1

[10] = test system: Parabacteroides distasonis
Method in brief: as §1

[11] = test system: Parabacteroides merdae
Method in brief: as §1

[12] = test system: Streptococcus salivarius
Method in brief: as §1

Measured: growth AUC

ClC1C(Cl)C(Cl)C(Cl)C(Cl)C1Cl (configuration not stated)
inactive: [1] 0.985 and 1.04 and 1.03 | [2] 1 and 1.02 and 1.01 | [3] 1.02 and 0.946 and 1.01 | [4] 1.03 and 1.04 and 0.953

CP(=O)(O)CC(=O)O
inactive: [5] 0.991 | [1] 0.984 | [2] 1 | [3] 1.07 | [6] 0.945 | [7] 1.02 | [8] 0.871 | [9] 0.978 | [10] 0.979 | [11] 0.982 | [4] 1.09 | [12] 0.998

C=CCOC(=O)C(C)(C)OC(=O)c1cc(-n2c(=O)cc(C(F)(F)F)n(C)c2=O)ccc1Cl
inactive: [5] 1 | [1] 0.998 | [2] 1.02 | [3] 1.05 | [6] 1.09 | [7] 0.871 | [8] 1.01 | [9] 0.913 | [10] 0.811 | [11] 0.962 | [4] 0.994 | [12] 0.98

CN=C=S
inactive: [5] 1 | [1] 1 | [2] 1.01 | [3] 0.972 | [6] 0.977 | [7] 0.962 | [8] 1.04 | [9] 1.06 | [10] 1.08 | [11] 1 | [4] 0.997 | [12] 0.994

CO/C=C(/C(=O)OC)c1ccccc1COc1cccc(C(F)(F)F)n1
active: [10] 0.558
inactive: [5] 0.993 | [1] 0.989 | [2] 0.997 | [3] 0.937 | [6] 0.948 | [7] 0.975 | [8] 1.02 | [9] 0.964 | [11] 0.924 | [4] 0.989 | [12] 0.999

COCc1c(F)c(F)c(COC(=O)[C@@H]2[C@@H](C=C(Cl)Cl)C2(C)C)c(F)c1F
inactive: [5] 0.981 | [1] 1.03 | [2] 1.02 | [3] 1.09 | [6] 1.09 | [7] 1.03 | [8] 1.04 | [9] 1.03 | [10] 1 | [11] 1.01 | [4] 0.979 | [12] 0.986

COP(=S)(OC)SCC(=O)N(c1ccc(Cl)cc1)C(C)C
inactive: [5] 1.04 | [1] 0.988 | [2] 0.976 | [3] 0.964 | [6] 0.985 | [7] 1.03 | [8] 1.04 | [9] 1 | [10] 0.861 | [11] 0.924 | [4] 1.03 | [12] 0.992

CC(Oc1ccc(Oc2ccc(C(F)(F)F)cn2)cc1)C(=O)O (configuration not stated)
active: [9] 0.766
inactive: [5] 1.01 | [1] 0.995 | [2] 0.996 | [3] 1.12 | [6] 0.915 | [7] 0.839 | [8] 0.969 | [10] 0.72 | [11] 0.993 | [4] 0.908 | [12] 0.93

OC(c1ccc(Cl)cc1)(c1cncnc1)c1ccccc1Cl (configuration not stated)
active: [11] 0.299
inactive: [5] 0.987 | [1] 0.991 | [2] 0.973 | [3] 1.14 | [6] 1.01 | [7] 0.922 | [8] 1.12 | [9] 0.611 | [10] 0.886 | [4] 1 | [12] 0.939

COC(=O)NCc1cc(/C(C)=N\OCc2cccc(C)n2)ccc1Cl
inactive: [5] 1.05 | [1] 0.979 | [2] 0.995 | [3] 1.08 | [6] 0.934 | [7] 0.893 | [8] 0.969 | [9] 1 | [10] 0.772 | [11] 0.947 | [4] 1.01 | [12] 0.974

CC1(C)CCC(Cc2ccc(Cl)cc2)C1(O)Cn1cncn1 (configuration not stated)
inactive: [5] 0.982 | [1] 0.971 | [2] 0.98 | [3] 0.8 | [6] 1.08 | [7] 0.976 | [8] 1.02 | [9] 0.823 | [10] 0.927 | [11] 0.918 | [4] 0.943 | [12] 1

CNC(=O)N(C)c1nc2ccccc2s1
inactive: [5] 0.992 | [1] 0.999 | [2] 0.991 | [3] 0.958 | [6] 0.971 | [7] 0.994 | [8] 0.949 | [9] 0.988 | [10] 0.972 | [11] 1.02 | [4] 0.989 | [12] 1

Oc1ccccc1Cl
inactive: [5] 0.975 | [1] 1.01 | [2] 1.01 | [3] 0.921 | [6] 0.994 | [7] 1.05 | [8] 0.883 | [9] 0.906 | [10] 0.995 | [11] 1 | [4] 0.965 | [12] 1.01

COP(=S)(NC(C)C)Oc1ccccc1C(=O)OC(C)C (configuration not stated)
active: [10] 0.53
inactive: [5] 1.03 | [1] 1.02 | [2] 0.988 | [3] 0.92 | [6] 1.08 | [7] 0.984 | [8] 0.962 | [9] 1.07 | [11] 0.931 | [4] 0.938 | [12] 0.977

CCCOP(=S)(OCCC)SCC(=O)N1CCCCC1C (configuration not stated)
inactive: [5] 0.943 | [1] 0.985 | [2] 1 | [3] 1 | [6] 1.08 | [7] 0.891 | [8] 1.02 | [9] 1.01 | [11] 0.955 | [4] 0.992 | [12] 0.953
active: [10] 0.676

CC1COC(Cn2cncn2)(c2ccc(Oc3ccc(Cl)cc3)cc2Cl)O1 (configuration not stated)
active: [5] 0.72 | [3] 0.723
inactive: [1] 0.979 | [2] 1 | [6] 0.983 | [7] 0.952 | [8] 0.986 | [9] 0.904 | [10] 0.801 | [11] 0.871 | [4] 0.823 | [12] 0.962

CCOP(=S)(OCC)Oc1ccc([N+](=O)[O-])cc1
inactive: [5] 0.997 | [1] 1 | [2] 0.979 | [3] 1.09 | [6] 1.11 | [7] 0.98 | [8] 1.04 | [9] 1.02 | [10] 0.964 | [11] 0.994 | [4] 1.01 | [12] 0.93

Oc1ccccc1-c1ccccc1
inactive: [5] 1 | [1] 1.02 | [2] 1.05 | [3] 0.984 | [6] 0.988 | [7] 1.08 | [8] 0.923 | [9] 1.03 | [10] 0.976 | [11] 1.04 | [4] 0.939 | [12] 1.04

ClC1=C(Cl)C2(Cl)C3COCC3C1(Cl)C2(Cl)Cl (configuration not stated)
inactive: [5] 0.912 | [1] 1 | [2] 1.03 | [3] 0.992 | [6] 1.12 | [7] 1.01 | [8] 0.94 | [9] 0.99 | [10] 0.987 | [11] 1.02 | [4] 1.08 | [12] 0.915

CC1(C)C(/C=C(\Cl)C(F)(F)F)C1C(=O)OC(C#N)c1cccc(Oc2ccccc2)c1 (configuration not stated)
inactive: [5] 1.01 | [1] 1.05 | [2] 1.02 | [3] 1.03 | [6] 1.12 | [7] 0.895 | [8] 1.08 | [9] 0.878 | [10] 1.03 | [11] 1.03 | [4] 0.952 | [12] 0.981

CCOP(=S)(OCC)Oc1ccc(=O)n(-c2ccccc2)n1
inactive: [5] 0.973 | [1] 0.965 | [2] 0.97 | [3] 0.956 | [6] 0.955 | [7] 0.928 | [8] 1.01 | [9] 0.986 | [10] 0.922 | [11] 0.974 | [4] 0.988 | [12] 0.983

CCCCC(C#N)(Cn1cncn1)c1ccc(Cl)cc1 (configuration not stated)
inactive: [5] 1.02 | [1] 0.966 | [2] 0.97 | [3] 1.01 | [6] 1.02 | [7] 0.965 | [8] 0.916 | [9] 1.04 | [10] 1.02 | [11] 0.988 | [4] 0.94 | [12] 0.993

CSc1nc(N=[N+]=[N-])nc(NC(C)C)n1
inactive: [5] 0.963 | [1] 1.02 | [2] 1.01 | [3] 1.05 | [6] 0.812 | [7] 1.15 | [8] 0.938 | [9] 1.02 | [10] 1.02 | [11] 1 | [4] 1.1 | [12] 1.07

c1nc[n]([Sn]([CH]2CCCCC2)([CH]2CCCCC2)[CH]2CCCCC2)n1
inactive: [5] 0.723 | [1] 1.06 | [2] 1.06 | [3] 0.908 | [6] 1.03 | [7] 1.03 | [8] 0.972 | [9] 1.03 | [10] 0.927 | [12] 1.01
active: [11] 0.746 | [4] 0.654

CCCC1COC(Cn2cncn2)(c2ccc(Cl)cc2Cl)O1 (configuration not stated)
active: [3] 0.545
inactive: [5] 0.941 | [1] 0.979 | [2] 0.972 | [6] 1 | [7] 0.968 | [8] 0.936 | [9] 0.977 | [10] 0.837 | [11] 0.855 | [4] 0.995 | [12] 0.964
